Laboratory results published in PubChem BioAssay (NCI).
This is part of a sample that, as a whole, favours compounds with a hit. Of some 79,000 tested, about 15% had one in any assay. Activity calls are given as the source filed them. No stated cut-off is given here; in the data, active means growth inhibition above about 70%; inactive means the rest.

What was measured:
[1] = NCI Yeast Anticancer Drug Screen. Data for the mec2-1 strain (AID 157); settings: S. cerevisiae mec2-1 strain, hits give high values
Method in brief: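 Readout is yeast growth inhibition, normalised to vehicle-treated controls, in the mec2-1 strain exposed to compound.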

[2] = NCI Yeast Anticancer Drug Screen. Data for the rad14 strain (AID 159);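 further: 0% = growth of vehicle-treated control cultures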; settings: S. cerevisiae rad14 strain growth inhibition, hits give high values
Method in brief: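 Test compounds were applied to a repair-deficient yeast strain. Its growth was then compared with that of cultures given vehicle alone, and inhibition was expressed relative to those controls.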

[3] = NCI Yeast Anticancer Drug Screen. Data for the sgs1 mgt1 strain (AID 161);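 further: 0% = growth of cultures given vehicle only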; settings: S. cerevisiae sgs1 mgt1 strain, hits give high values
Method in brief: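 Compounds are added to genetically altered yeast, and growth is compared with cultures given vehicle alone to give percent inhibition.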

[4] = NCI Yeast Anticancer Drug Screen. Data for the CLN2oe strain (AID 163);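 further: 0% = growth of vehicle-only control cultures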; settings: S. cerevisiae CLN2oe strain, hits give high values
Method in brief: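 Values reflect how much compound exposure reduced yeast growth, referenced to vehicle-exposed cells. Assay organism is a strain with a defined genetic change affecting cell-cycle control.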

[5] = NCI Yeast Anticancer Drug Screen. Data for the cln2 rad14 strain (AID 165);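 further: 0% = growth equal to vehicle treated cultures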; settings: S. cerevisiae cln2 rad14 strain, hits give high values
Method in brief: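 Relative to vehicle controls, growth inhibition of compound-treated cln2 rad14 yeast was recorded.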

[6] = NCI Yeast Anticancer Drug Screen. Data for the bub3 strain (AID 167); settings: S. cerevisiae bub3 mutant strain, hits give high values
Method in brief: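 Yeast carrying a defined mutation is treated with each compound, and growth is compared with that of vehicle-exposed cells to give inhibition.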

[7] = NCI Yeast Anticancer Drug Screen. Data for the wt2 strain (AID 169);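 further: 0% = growth of vehicle-treated yeast cultures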; settings: S. cerevisiae wt2 strain growth inhibition, hits give high values
Method in brief: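 Values express reduction in yeast growth under compound treatment, referenced to vehicle-treated cells.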

[8] = NCI Yeast Anticancer Drug Screen. Data for the mlh1 strain (AID 171);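 further: 0% = growth of vehicle-treated control cultures of the same strain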; settings: S. cerevisiae mlh1 strain growth inhibition, hits give high values
Method in brief: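 Steps: expose the defined-mutant yeast strain to compound; expose a parallel culture to vehicle; measure growth; express compound effect as inhibition relative to the vehicle culture.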

[9] = NCI Yeast Anticancer Drug Screen. Data for the sgs1 strain (AID 173);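 further: 0% = growth of vehicle-only control cultures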; settings: S. cerevisiae sgs1 mutant, hits give high values
Method in brief: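 Treat defined-mutant yeast with compound; measure growth; calculate inhibition relative to vehicle-treated cells.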

[10] = NCI Yeast Anticancer Drug Screen. Data for the mlh1 rad18 strain (AID 175); settings: S. cerevisiae mlh1 rad18 strain growth inhibition, hits give high values
Method in brief: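 Test agents were incubated with a yeast strain of defined genotype (DNA damage repair defect). Inhibition of growth was derived by comparison with vehicle-exposed cultures.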

[11] = NCI Yeast Anticancer Drug Screen. Data for the rad18 strain (AID 177); settings: S. cerevisiae rad18 mutant growth inhibition, hits give high values
Method in brief: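 A genetically defined yeast mutant impaired in DNA damage repair was treated with test compounds, then its growth was measured against cultures receiving vehicle alone.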

[12] = NCI Yeast Anticancer Drug Screen. Data for the rad52 strain (AID 147);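 further: 0% = growth of vehicle-treated control cultures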; settings: S. cerevisiae rad52 mutant growth inhibition, hits give high values
Method in brief: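 Screen used a yeast mutant impaired in DNA repair. After compound exposure, growth was measured. Values reflect inhibition compared with vehicle-treated cells.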

[13] = NCI Yeast Anticancer Drug Screen. Data for the wt1 strain (AID 149);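 further: 0% = growth of vehicle-treated wt1 cultures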; settings: S. cerevisiae wt1 strain (SPY 50644) growth inhibition, hits give high values
Method in brief: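 wt1 yeast, compound-treated; % growth inhibition vs vehicle control.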

[14] = NCI Yeast Anticancer Drug Screen. Data for the rad50EPP+ strain (AID 151);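 further: 0% = growth of vehicle-treated control cultures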; settings: S. cerevisiae rad50 mutant strain, hits give high values
Method in brief: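 Exposing the rad50EPP+ strain to each compound, growth was compared with vehicle-only cultures to give inhibition.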

[15] = NCI Yeast Anticancer Drug Screen. Data for the mgt1 strain (AID 153); settings: S. cerevisiae mgt1 mutant growth inhibition, hits give high values
Method in brief: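 Genetically defined yeast (mgt1) treated with compound; inhibition of growth expressed against vehicle-treated controls.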

[16] = NCI Yeast Anticancer Drug Screen. Data for the rad50 strain (AID 155);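 further: 0% = growth of vehicle-only cultures of the same strain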; settings: S. cerevisiae rad50 strain growth inhibition, hits give high values
Method in brief: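 Genetically altered yeast (DNA repair pathway); compound treatment; growth inhibition vs vehicle ctrl.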

[17] = at 5.0 µM (retest, dose inferred, filed as 0.5)
[18] = at 50.0 µM (retest, dose inferred, filed as 5.0)

Measured: growth inhibition

O=C1c2cc([N+](=O)[O-])ccc2-c2cccc(F)c21
inactive: [1]; [17] 1% | [1]; at 11.0 µM 13% | [1]; at 33.0 µM 23% | [1]; [18] 7% | [1]; at 50.0 µM 59.7% | [1]; at 100.0 µM 41% | [2]; at 1.2 µM 5% | [2]; at 3.7 µM 11% | [2]; at 11.0 µM 26% | [2]; at 33.0 µM 42% | [2]; at 100.0 µM 61% | [3]; [17] 12% | [3]; [18] 41% | [3]; at 50.0 µM 67.3% | [4]; at 1.2 µM -2% | [4]; at 3.7 µM 0% | [4]; at 11.0 µM 6% | [4]; at 33.0 µM 15% | [4]; at 100.0 µM 22% | [5]; [17] 18% | [5]; [18] 30% | [5]; at 50.0 µM 54.9% | [6]; at 1.2 µM -4% | [6]; at 3.7 µM -7% | [6]; [17] 1% | [6]; at 11.0 µM 8% | [6]; at 33.0 µM 16% | [6]; [18] 8% | [6]; at 50.0 µM 33.1% | [6]; at 100.0 µM 25% | [7]; at 1.2 µM -1% | [7]; at 3.7 µM 3% | [7]; at 11.0 µM 4% | [7]; at 33.0 µM 17% | [7]; at 100.0 µM 46% | [8]; at 1.2 µM -3% | [8]; at 3.7 µM 5% | [8]; at 11.0 µM 13% | [8]; at 33.0 µM 22% | [8]; at 100.0 µM 44% | [9]; at 1.2 µM 3% | [9]; at 3.7 µM 10% | [9]; at 11.0 µM 21% | [9]; at 33.0 µM 34% | [9]; at 100.0 µM 52% | [10]; [17] 9% | [10]; [18] 64% | [11]; at 1.2 µM 45%
active: [10]; at 50.0 µM 82.5% | [11]; at 3.7 µM 78% | [11]; at 11.0 µM 90% | [11]; at 33.0 µM 93% | [11]; at 100.0 µM 89%

O=C1OC(=O)C2CCCC3CCCC1C32 (stereo unspecified)
inactive: [12]; at 1.2 µM 23% | [12]; at 3.7 µM 67% | [13]; at 1.2 µM 7% | [13]; at 3.7 µM 51% | [14]; at 1.2 µM 42% | [14]; at 3.7 µM 54% | [15]; at 1.2 µM 34% | [15]; at 3.7 µM 48% | [16]; at 1.2 µM 17% | [16]; at 3.7 µM 68% | [16]; [17] -10% | [16]; at 50.0 µM 39% | [1]; at 1.2 µM 39% | [1]; at 3.7 µM 33% | [1]; [17] -8% | [1]; at 50.0 µM 36.8% | [2]; at 1.2 µM 17% | [2]; at 3.7 µM 28% | [2]; at 11.0 µM 47% | [3]; [17] -21% | [3]; [18] 10% | [3]; at 50.0 µM 55.1% | [4]; at 1.2 µM 40% | [5]; [17] 15% | [5]; at 50.0 µM 20.8% | [6]; at 1.2 µM 28% | [6]; at 3.7 µM 66% | [6]; [17] 53% | [7]; at 1.2 µM 36% | [7]; at 3.7 µM 62% | [8]; at 1.2 µM 44% | [8]; at 3.7 µM 64% | [9]; at 1.2 µM 26% | [10]; [17] 31% | [10]; at 50.0 µM 26.9% | [11]; at 1.2 µM 25% | [11]; at 3.7 µM 67%
active: [12]; at 11.0 µM 85% | [12]; at 33.0 µM 90% | [12]; at 100.0 µM 97% | [13]; at 11.0 µM 83% | [13]; at 33.0 µM 90% | [13]; at 100.0 µM 97% | [14]; at 11.0 µM 75% | [14]; at 33.0 µM 90% | [14]; at 100.0 µM 95% | [15]; at 11.0 µM 82% | [15]; at 33.0 µM 87% | [15]; at 100.0 µM 96% | [16]; at 11.0 µM 93% | [16]; at 33.0 µM 96% | [16]; [18] 97% | [16]; at 100.0 µM 96% | [1]; at 11.0 µM 71% | [1]; at 33.0 µM 95% | [1]; [18] 99% | [1]; at 100.0 µM 97% | [2]; at 33.0 µM 87% | [2]; at 100.0 µM 94% | [4]; at 3.7 µM 71% | [4]; at 11.0 µM 95% | [4]; at 33.0 µM 97% | [4]; at 100.0 µM 96% | [5]; [18] 98% | [6]; at 11.0 µM 93% | [6]; at 33.0 µM 96% | [6]; [18] 99% | [6]; at 50.0 µM 71.5% | [6]; at 100.0 µM 97% | [7]; at 11.0 µM 80% | [7]; at 33.0 µM 89% | [7]; at 100.0 µM 96% | [8]; at 11.0 µM 93% | [8]; at 33.0 µM 96% | [8]; at 100.0 µM 97% | [9]; at 3.7 µM 78% | [9]; at 11.0 µM 93% | [9]; at 33.0 µM 94% | [9]; at 100.0 µM 98% | [10]; [18] 98% | [11]; at 11.0 µM 94% | [11]; at 33.0 µM 94% | [11]; at 100.0 µM 97%
